From PubChem BioAssay
Unmarked numbers belong to inactive results. This is one part of the list. Calls of active or inactive are those of the source. Cut-off read from the data, not from the text of the source, unless noted: active = inhibition above about 36%; inactive = the rest.

Tests used:
[1] = tested on: transactivating tegument protein VP16 (Human herpesvirus 1); assay: VP16 transactivation reporter inhibitors, counter-screen for SRC2 inhibitor project, cell-based, luminescence, single concentration (AID 652007); settings: cell-based VP16 transactivation luciferase reporter, at 8.9 µM, hits give high values
[2] = molecular target: Nuclear receptor coactivator 2 (Homo sapiens) (UniProt Q15596); assay: SRC2 coactivator transcriptional activity inhibitors, confirmation, cell-based, luminescence, HEK293, triplicate (AID 652008;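 active = mean inhibition above 46.5%, the solvent-only control mean plus 3 SD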;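 note: 0% = DMSO-treated cells and 100% = Gossypol at 36 µM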); settings: HEK293 GAL4-SRC2 luciferase reporter, at 8.9 µM, hits give high values
[3] = compounds interfering with TAMRA-BSA probe, counter-screen for TCR-CD3 interaction inhibitor project, biochemical, fluorescence, TAMRA-labeled BSA (AID 652035; in the data active = inhibition above about 23%;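 note: 0% = buffer low control and 100% = reference high control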); settings: TAMRA-labeled BSA probe fluorescence counterscreen; at 9.4 µM; hits give high values
[4] = tested on: T-cell receptor (TCR)-CD3 interaction, human; assay: TCR-CD3 interaction inhibitors, retest, confirmation, biochemical, fluorescence, TAMRA-labeled TCR probe (AID 652036; in the data active = inhibition above about 19%); settings: TAMRA-labeled TCR probe fluorescence binding assay; at 9.4 µM; hits give high values
[5] = Gal4-VP16 luciferase reporter inhibitors, counter-screen for COUP-TFII antagonist project, cell-based, luminescence, HEK293 (AID 687007; in the data active = inhibition above about 13%); settings: at 8.5 µM, hits give high values
[6] = molecular target: COUP transcription factor 2 (Homo sapiens) (UniProt P24468); assay: NR2F2 transcriptional activity inhibitors, confirmation, cell-based, luciferase reporter, HEK293, triplicate (AID 687008;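 active = mean inhibition over three repeats above a set limit taken from the earlier primary screen, cut at about 38% in these data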;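 note: 100% = cells given the luciferase reporter alone without the COUP-TF2 vector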); settings: HEK293 NGFI-A luciferase reporter, luminescence; at 8.5 µM; hits give high values
Chain of COUP transcription factor 2 (Homo sapiens) (P24468 whole entry, looked up): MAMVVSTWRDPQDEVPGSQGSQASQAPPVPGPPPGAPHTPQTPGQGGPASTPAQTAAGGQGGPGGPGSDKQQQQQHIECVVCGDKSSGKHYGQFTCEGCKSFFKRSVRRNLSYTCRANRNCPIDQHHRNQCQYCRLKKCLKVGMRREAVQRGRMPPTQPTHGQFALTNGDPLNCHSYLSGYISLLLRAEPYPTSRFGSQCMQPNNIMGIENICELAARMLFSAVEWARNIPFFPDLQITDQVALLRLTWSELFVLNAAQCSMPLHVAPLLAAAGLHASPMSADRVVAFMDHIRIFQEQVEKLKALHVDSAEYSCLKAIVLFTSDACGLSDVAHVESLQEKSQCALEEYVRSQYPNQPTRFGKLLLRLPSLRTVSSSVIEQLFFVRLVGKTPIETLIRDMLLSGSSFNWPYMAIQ

Chain of Nuclear receptor coactivator 2 (Homo sapiens) (Q15596 whole entry, looked up, the tested form may be a part): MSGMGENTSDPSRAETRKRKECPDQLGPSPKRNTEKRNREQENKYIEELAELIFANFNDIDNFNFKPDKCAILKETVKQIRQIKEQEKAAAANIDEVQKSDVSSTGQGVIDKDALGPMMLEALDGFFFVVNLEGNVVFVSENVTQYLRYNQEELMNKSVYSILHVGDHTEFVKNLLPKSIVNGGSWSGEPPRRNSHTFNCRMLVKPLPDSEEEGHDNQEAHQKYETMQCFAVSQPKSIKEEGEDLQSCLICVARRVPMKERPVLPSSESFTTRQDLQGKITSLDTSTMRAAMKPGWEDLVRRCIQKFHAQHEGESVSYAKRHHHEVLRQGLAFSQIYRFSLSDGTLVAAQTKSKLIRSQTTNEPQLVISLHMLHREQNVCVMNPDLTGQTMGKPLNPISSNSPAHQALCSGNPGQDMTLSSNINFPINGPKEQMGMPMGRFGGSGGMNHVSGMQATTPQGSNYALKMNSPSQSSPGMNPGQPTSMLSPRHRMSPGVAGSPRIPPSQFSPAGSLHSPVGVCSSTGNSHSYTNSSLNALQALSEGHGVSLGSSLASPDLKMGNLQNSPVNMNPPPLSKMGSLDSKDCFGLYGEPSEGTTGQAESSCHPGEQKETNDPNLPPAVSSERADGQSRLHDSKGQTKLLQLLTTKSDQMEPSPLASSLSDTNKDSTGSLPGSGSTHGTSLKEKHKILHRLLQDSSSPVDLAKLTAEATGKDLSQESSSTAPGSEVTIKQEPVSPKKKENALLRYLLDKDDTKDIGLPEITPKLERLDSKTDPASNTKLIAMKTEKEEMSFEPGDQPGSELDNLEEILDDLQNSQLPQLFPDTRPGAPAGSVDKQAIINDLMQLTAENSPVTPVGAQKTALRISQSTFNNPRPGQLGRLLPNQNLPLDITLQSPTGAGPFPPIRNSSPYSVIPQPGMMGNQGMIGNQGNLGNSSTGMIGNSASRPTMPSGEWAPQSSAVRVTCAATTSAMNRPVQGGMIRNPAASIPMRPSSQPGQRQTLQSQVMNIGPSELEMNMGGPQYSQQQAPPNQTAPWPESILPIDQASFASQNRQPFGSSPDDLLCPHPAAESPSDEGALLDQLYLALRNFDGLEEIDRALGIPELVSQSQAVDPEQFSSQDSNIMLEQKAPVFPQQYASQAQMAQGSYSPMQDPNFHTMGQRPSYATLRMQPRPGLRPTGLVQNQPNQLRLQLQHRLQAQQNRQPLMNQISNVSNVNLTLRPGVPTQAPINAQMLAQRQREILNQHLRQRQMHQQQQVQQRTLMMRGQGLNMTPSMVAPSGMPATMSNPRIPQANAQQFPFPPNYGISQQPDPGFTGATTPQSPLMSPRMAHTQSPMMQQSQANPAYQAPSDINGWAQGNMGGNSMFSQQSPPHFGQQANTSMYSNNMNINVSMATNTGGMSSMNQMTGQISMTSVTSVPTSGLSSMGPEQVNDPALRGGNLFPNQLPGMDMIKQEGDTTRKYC

Cc1nnc(NC(=O)c2nc(S(=O)(=O)Cc3ccccc3)ncc2Cl)s1
inhibition [1]: 1.66%
inhibition [2]: 22.4%

NCCCCCc1nnc(SCc2ccccc2Cl)o1
inhibition [1]: 48.5% (active)
inhibition [2]: 53.5% (active)

CC(C)(C)c1ccc(Oc2ccc(NC(=O)c3ccco3)cn2)cc1
inhibition [1]: 30.6%
inhibition [2]: 42.2%

Cn1nnnc1Sc1ncnc2scc(-c3cccc(F)c3)c12
inhibition [1]: 7.55%
inhibition [2]: 38.1%

O=C(COC(=O)CCCOc1ccc(Cl)cc1Cl)NCc1ccccc1
inhibition [1]: 0.2%
inhibition [2]: 15.4%

O=C(Nc1nc2cc3c(cc2s1)OCO3)C1=COCCO1
inhibition [1]: 26.7%
inhibition [2]: 70.3% (active)

COc1cc(S(=O)(=O)N(C)Cc2ccc3c(c2)OCCO3)ccc1NC(C)=O
inhibition [1]: -27.6%
inhibition [2]: -19.6%

CC(C)(c1ccc(O)cc1)c1ccc(O)c(C(=O)O)c1
inhibition [1]: -8.08%
inhibition [2]: -5.54%

COc1cc(/C=N/NC(=O)c2ccc(COc3cc(C)ccc3C(C)C)cc2)cc(OC)c1O
inhibition [1]: -2.59%
inhibition [2]: 62.9% (active)

Cc1ccc(NC(=O)CCN2CCCCC2)cc1
inhibition [1]: -25%
inhibition [2]: 32.5%

COc1ccc(-c2nc(-c3ccccc3)no2)c(OC)c1
inhibition [1]: 3.43%
inhibition [2]: 53.8% (active)

CC(C)CCn1cnc2c(sc3nc4c(cc32)CSC(C)(C)C4)c1=O
inhibition [1]: -42.3%
inhibition [2]: -11.9%

O=C(Nc1ccc2c(c1)OCCO2)c1ccc(Br)c(S(=O)(=O)N2CCOCC2)c1
inhibition [1]: -39.8%
inhibition [2]: 45.5%

COc1ccc(NS(=O)(=O)c2ccc(OC)c(N(C)S(=O)(=O)c3ccc(Cl)cc3)c2)cc1
inhibition [1]: 17.3%
inhibition [2]: 31.2%

O=C(NCCc1ccccc1)c1ccc2c(c1)OCO2
inhibition [1]: -13.4%
inhibition [2]: 16.7%

CCCNC(=O)C[C@H]1C[C@H]2c3cc(NC(=O)Nc4ccc(F)cc4)ccc3O[C@H]2[C@@H](CO)O1
inhibition [1]: 4.81%
inhibition [2]: -7.94%

Cc1ccc(C)c(NS(=O)(=O)c2cc(C(=O)NCCSC3CCCCC3)ccc2C)c1
inhibition [1]: -17.6%
inhibition [2]: 3.68%

COc1cc(OC)c(C(=O)C=Cc2ccc(OC)c(OC)c2)c(OC)c1
inhibition [1]: -5.35%
inhibition [2]: 6.31%

O=C(Nc1nnc(SCc2ccc(F)cc2)s1)c1cccnc1Cl
inhibition [1]: -9.69%
inhibition [2]: -19.9%

COc1ccc(C(=O)c2ccc(CC(=O)O)s2)cc1
inhibition [1]: 29.4%
inhibition [2]: 43.1%

C=CCN(CC=C)C(=O)c1cccc(S(=O)(=O)N2c3ccccc3CC2C)c1 (stereo not drawn)
inhibition [1]: 24.9%
inhibition [2]: 28.7%

Cc1nn(Cc2ccc(C(=O)NC(C)(C)C)o2)c(C)c1Br
inhibition [1]: 5.83%
inhibition [2]: 17.8%

Oc1cc2ccccc2cc1-c1nnc2n1-c1ccccc1SC2
inhibition [1]: 5.09%
inhibition [2]: 3.52%

O=C(O)CCSc1ncnc2sc(-c3ccccc3)cc12
inhibition [1]: 67.7% (active)
inhibition [2]: 88.4% (active)

CS(=O)(=O)Nc1cccc(NC(=O)C2Cc3c(-c4cccc(F)c4)ccnc3O2)c1 (stereo not drawn)
inhibition [1]: 21.8%
inhibition [2]: 36.3%

Cc1ccc(Nc2nc(-c3c(C)nc4ccccn34)cs2)cc1
inhibition [1]: -16.9%
inhibition [2]: 20.1%

CCCNC(=O)c1ccc(N2CCC3(CC2)CC(c2cccc(Br)c2)=NO3)c([N+](=O)[O-])c1
inhibition [1]: 8%
inhibition [2]: 7.7%

COc1cccc2c1C(CO)N1C(C#N)C3CC(C(=O)O)C(C1C2)N3C (stereo not drawn)
inhibition [1]: 40.5% (active)
inhibition [2]: 66.1% (active)

CC(C)(C)c1ccc(-c2noc(CCC(=O)NCc3ccco3)n2)cc1
inhibition [1]: 40.9% (active)
inhibition [2]: 59.5% (active)

CCN(CC)c1nc(C=Cc2ccc(N(C)C)cc2)c2nccnc2n1
inhibition [1]: 17.1%
inhibition [2]: 21.8%

CC(C)(C)c1ccc(OCC(O)CSc2ncn[nH]2)cc1 (stereo not drawn)
inhibition [1]: 0.7%
inhibition [2]: 14.2%

CN1CCN(/N=C/c2ccc(N(c3ccccc3)c3ccccc3)cc2)CC1
inhibition [1]: 2.36%
inhibition [2]: 27.4%

COc1ccc(OCCCCn2c(CO)nc3ccccc32)cc1
inhibition [1]: -6.88%
inhibition [2]: -14.2%

COCc1cc(N2CCN(C(=O)OC(C)(C)C)C[C@H]2C)ccc1N1CCS(=O)(=O)CC1
inhibition [1]: 5.52%
inhibition [2]: 33.9%

CCOC(=O)c1ccccc1NC(=O)Cn1c(-c2nonc2N)nc2ccccc21
inhibition [1]: -1.87%
inhibition [2]: 6.09%

Cc1ccc(NC(=O)Cn2cccc2C2=NC(c3ccccc3)CO2)cc1C (stereo not drawn)
inhibition [1]: -8.04%
inhibition [2]: -4.44%

COc1ccc(C(=O)Nn2c(SCC(=O)N3CCC(C)CC3)nc3ccccc3c2=O)cc1
inhibition [1]: 23.9%
inhibition [2]: 28.9%

Cc1ccc2c(c1)COc1c3ccc(C(=O)O)cc3nn1-2
inhibition [1]: -24.7%
inhibition [2]: -1.87%

CN(Cc1ccccc1)S(=O)(=O)c1ccc(Cl)c(C(=O)NCCCN2CCOCC2)c1
inhibition [1]: -5.53%
inhibition [2]: 5.69%

CC1CCc2c(sc3nc(CSc4ncn[nH]4)[nH]c(=O)c23)C1 (stereo not drawn)
inhibition [1]: 33%
inhibition [2]: 35.2%

COc1ccccc1N(CC(=O)N/N=C(\C)c1ccccc1O)S(=O)(=O)c1ccc(C)cc1
inhibition [1]: 12.9%
inhibition [2]: 25.4%
inhibition [3]: -17.6%
inhibition [4]: 14.3%

CC(C)c1nnc(NC(=O)c2nc(S(=O)(=O)Cc3ccccc3F)ncc2Cl)s1
inhibition [1]: 16.4%
inhibition [2]: 48% (active)

O=C(CCCN1C(=O)/C(=C/c2cccc(Br)c2)SC1=S)NCCCN1CCOCC1
inhibition [1]: 32.1%
inhibition [2]: 10.6%

O=C(Nc1ccc(NC(=O)c2ccco2)cc1)c1ccc2c(c1)OCCO2
inhibition [1]: -30.2%
inhibition [2]: 12.1%

CCOC(=O)CN(C)C(=O)CCc1nnc(-c2ccc(-c3ccccc3)cc2)o1
inhibition [1]: -17.7%
inhibition [2]: 19.8%

COc1cccc(CNc2nc(NCC3CC3)nc3ccsc23)c1OC
inhibition [1]: -3.78%
inhibition [2]: 18.8%

CCOc1ccc(CN(C)C(=O)CCl)cc1
inhibition [1]: 30.9%
inhibition [2]: 35.6%

CC(=O)Nc1ccc(NC(=O)c2nc(S(=O)(=O)Cc3cccc(C)c3)ncc2Cl)cc1
inhibition [1]: 21.6%
inhibition [2]: 50.8% (active)

COc1ccc(CNC(=O)COC(=O)/C=C/c2cccc(Br)c2)cc1OC
inhibition [1]: -0.64%
inhibition [2]: -19.4%

CCOC(=O)C1(Cc2ccccc2)CCN(Cc2ccnc3ccccc23)CC1
inhibition [1]: -2.44%
inhibition [2]: 14.6%

Cc1ccc2nc(-c3ccc(Br)cc3)cn2c1
inhibition [1]: 9.32%
inhibition [2]: 78.4% (active)
inhibition [5]: -12.3%
inhibition [6]: 19.1%

Cc1c(CCC(=O)NCCCC(=O)O)c(=O)oc2cc3oc4c(c3cc12)CCCC4
inhibition [1]: 47.5% (active)
inhibition [2]: 65% (active)

c1ccc(-n2nnnc2Oc2ccc(-n3ccnc3)cc2)cc1
inhibition [1]: -16.2%
inhibition [2]: 1.01%

CCC1CN(C(=O)NCc2cccc(OC)c2)c2ccccc2O1 (stereo not drawn)
inhibition [1]: -11.8%
inhibition [2]: -14.7%

COC(=O)c1cc(C(=O)OC)cc(S(=O)(=O)Nc2ccc(Cl)c(N)c2)c1
inhibition [1]: -6.46%
inhibition [2]: -14.7%

CCOC(=O)c1c(C)nn(-c2ccc(NC(=O)c3c(C)noc3C)cc2)c1C
inhibition [1]: 11.6%
inhibition [2]: 52.8% (active)

COc1ccc(C2C(O)C(c3c[nH]c4ccccc34)=NN2C(=O)CCl)cc1 (stereo not drawn)
inhibition [1]: 72.7% (active)
inhibition [2]: 79.9% (active)

Cc1c(CCC(=O)N2CCC(C(=O)O)CC2)c(=O)oc2cc3oc4c(c3cc12)CCCC4
inhibition [1]: 33.6%
inhibition [2]: 61% (active)

COc1cccc(N2CCN(c3ncnc4c3[nH]c3ccccc34)CC2C)c1 (stereo not drawn)
inhibition [1]: 63.8% (active)
inhibition [2]: 12.8%

O=C(CCl)Nc1cccc(S(=O)(=O)NC2=NCCC2)c1
inhibition [1]: 76.2% (active)
inhibition [2]: 38.1%

COc1cc(NC(=O)COC(=O)c2[nH]c(C)c(C(C)=O)c2C)cc(OC)c1
inhibition [1]: 9.16%
inhibition [2]: 15.2%

Cc1ccc(-c2noc(CCC(=O)NCCN3CCN(Cc4ccccc4)CC3)n2)cc1
inhibition [1]: 12.2%
inhibition [2]: 41.6%

COc1ccc(CCNc2oc(Cc3cccc4ccccc34)nc2C#N)cc1OC
inhibition [1]: -7.8%
inhibition [2]: 7.3%

O=C(c1cccc2c1-c1ccccc1/C2=N/O)N1CCCCC1
inhibition [1]: 0.22%
inhibition [2]: 30%

O=C(Nc1ccccc1)C1=C(c2ccccc2)S(=O)(=O)CCS1(=O)=O
inhibition [1]: 84.9% (active)
inhibition [2]: 90.1% (active)

COc1ccc(CCNc2ncnc3cc(OC)c(OC)cc23)cc1OC
inhibition [1]: 0.49%
inhibition [2]: 16.4%

O=S(=O)(O)Sc1ccccc1
inhibition [1]: -0.6%
inhibition [2]: 4.75%

O=S(=O)(c1ccc2c(c1)OCCO2)N1CCN(c2ncnc3sccc23)CC1
inhibition [1]: 6.15%
inhibition [2]: 36.6%

CN=C1CC(SC)=C1c1ccc(C)cc1
inhibition [1]: -10.3%
inhibition [2]: 1.69%

CCN(CC)S(=O)(=O)c1ccc(C)c(NC(=S)NC2CCCCC2)c1
inhibition [1]: 8.38%
inhibition [2]: -9.1%

CCOC(=O)c1c(C)[nH]c(C(=O)Nc2ccc(NC(C)=O)cc2)c1C
inhibition [1]: 6.79%
inhibition [2]: 8.17%

COc1cc(/C=C2\CC/C(=C\c3cc(OC)c(O)c(OC)c3)C2=O)cc(OC)c1O
inhibition [1]: -70.7%
inhibition [2]: -13%
